Laboratory results reported in PubChem BioAssay (NCI).
Compounds without any hit were thinned out: in the full panel of roughly 79,000, 15% have a hit. The source made the active and inactive calls. No stated cut-off is given here; in the data, active means growth inhibition above about 70%; inactive means the rest.

Columns and labels:
[1] = NCI Yeast Anticancer Drug Screen. Data for the rad52 strain (AID 147);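 further: 0% = growth of vehicle-treated control cultures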; conditions: S. cerevisiae rad52 mutant growth inhibition, active compounds read high
Procedure, shortened: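 Here a repair-compromised yeast strain receives each compound; its growth is then quantified and normalised to vehicle-only controls.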

[2] = NCI Yeast Anticancer Drug Screen. Data for the wt1 strain (AID 149);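 further: 0% = growth of vehicle-treated wt1 cultures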; conditions: S. cerevisiae wt1 strain (SPY 50644) growth inhibition, active compounds read high
Procedure, shortened: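 Each compound is tested on wt1 yeast and the loss of growth versus vehicle gives the inhibition value.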

[3] = NCI Yeast Anticancer Drug Screen. Data for the rad50EPP+ strain (AID 151);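 further: 0% = growth of vehicle-treated control cultures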; conditions: S. cerevisiae rad50 mutant strain, active compounds read high
Procedure, shortened: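 Read-out is yeast growth inhibition relative to vehicle; cells used were the rad50EPP+ strain.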

[4] = NCI Yeast Anticancer Drug Screen. Data for the mgt1 strain (AID 153); conditions: S. cerevisiae mgt1 mutant growth inhibition, active compounds read high
Procedure, shortened: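 Measured: inhibition of mgt1 yeast growth by compound, normalized to vehicle-treated cultures.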

[5] = NCI Yeast Anticancer Drug Screen. Data for the rad50 strain (AID 155);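 further: 0% = growth of vehicle-only cultures of the same strain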; conditions: S. cerevisiae rad50 strain growth inhibition, active compounds read high
Procedure, shortened: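 Vehicle-treated cultures provide the reference for the growth inhibition reported for compound-exposed, repair-deficient yeast.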

[6] = NCI Yeast Anticancer Drug Screen. Data for the mec2-1 strain (AID 157); conditions: S. cerevisiae mec2-1 strain, active compounds read high
Procedure, shortened: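 Using mec2-1 yeast: add compound, measure growth, express inhibition versus vehicle-treated cultures.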

[7] = NCI Yeast Anticancer Drug Screen. Data for the rad14 strain (AID 159);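 further: 0% = growth of vehicle-treated control cultures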; conditions: S. cerevisiae rad14 strain growth inhibition, active compounds read high
Procedure, shortened: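 Inhibition of growth is reported for a repair-deficient yeast mutant following compound treatment, calculated relative to cultures that received vehicle.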

[8] = NCI Yeast Anticancer Drug Screen. Data for the sgs1 mgt1 strain (AID 161);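 further: 0% = growth of cultures given vehicle only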; conditions: S. cerevisiae sgs1 mgt1 strain, active compounds read high
Procedure, shortened: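 Yeast cells carrying a defined DNA-repair defect were exposed to test compounds. Growth inhibition was measured relative to vehicle-treated controls.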

[9] = NCI Yeast Anticancer Drug Screen. Data for the CLN2oe strain (AID 163);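 further: 0% = growth of vehicle-only control cultures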; conditions: S. cerevisiae CLN2oe strain, active compounds read high
Procedure, shortened: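 Whole-cell yeast growth assay. A strain engineered for altered cell-cycle control received compound, and inhibition relative to vehicle-treated cultures was recorded.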

[10] = NCI Yeast Anticancer Drug Screen. Data for the cln2 rad14 strain (AID 165);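 further: 0% = growth equal to vehicle treated cultures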; conditions: S. cerevisiae cln2 rad14 strain, active compounds read high
Procedure, shortened: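 Yeast strain cln2 rad14, bearing defects in cell cycle control and DNA repair, serves as the test system; values reflect growth inhibition compared with vehicle.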

[11] = NCI Yeast Anticancer Drug Screen. Data for the bub3 strain (AID 167); conditions: S. cerevisiae bub3 mutant strain, active compounds read high
Procedure, shortened: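 Mutant yeast screening strain plus compound; vehicle-treated cultures serve as the 0% inhibition reference.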

[12] = NCI Yeast Anticancer Drug Screen. Data for the mlh1 strain (AID 171);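 further: 0% = growth of vehicle-treated control cultures of the same strain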; conditions: S. cerevisiae mlh1 strain growth inhibition, active compounds read high
Procedure, shortened: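 A yeast strain with a defined genetic lesion serves as the test organism. Cultures receive compound or vehicle, and growth is measured.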

[13] = NCI Yeast Anticancer Drug Screen. Data for the mlh1 rad18 strain (AID 175); conditions: S. cerevisiae mlh1 rad18 strain growth inhibition, active compounds read high
Procedure, shortened: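 Steps: expose repair-defective yeast to compound; measure growth; express inhibition against vehicle-treated controls.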

[14] = NCI Yeast Anticancer Drug Screen. Data for the rad18 strain (AID 177); conditions: S. cerevisiae rad18 mutant growth inhibition, active compounds read high
Procedure, shortened: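 Measured value is growth inhibition of a yeast strain bearing a DNA repair alteration, referenced to vehicle-treated cells.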

[15] = NCI Yeast Anticancer Drug Screen. Data for the sgs1 strain (AID 173);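 further: 0% = growth of vehicle-only control cultures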; conditions: S. cerevisiae sgs1 mutant, active compounds read high
Procedure, shortened: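 A genetically defined yeast mutant is incubated with the test compound, and its growth is compared to that of the same strain given vehicle.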

[16] = at 5.0 µM (retest, dose inferred, filed as 0.5)
[17] = at 50.0 µM (retest, dose inferred, filed as 5.0)

Measured: growth inhibition

O=C(COC(=O)c1ccccc1)c1ccc(Br)cc1
active: [1]; at 33.0 µM 99% | [1]; at 100.0 µM 98% | [2]; at 33.0 µM 99% | [2]; at 100.0 µM 97% | [3]; at 1.2 µM 75% | [3]; at 3.7 µM 93% | [3]; at 11.0 µM 99% | [3]; at 33.0 µM 99% | [3]; at 100.0 µM 97% | [4]; at 33.0 µM 99% | [4]; at 100.0 µM 98% | [5]; at 33.0 µM 98% | [5]; [17] 99% | [5]; at 50.0 µM 98.8% | [5]; at 100.0 µM 97% | [6]; at 33.0 µM 99% | [6]; [17] 99% | [6]; at 50.0 µM 99.3% | [6]; at 100.0 µM 99% | [7]; at 33.0 µM 99% | [7]; at 100.0 µM 98% | [8]; [17] 99% | [8]; at 50.0 µM 99.4% | [9]; at 33.0 µM 99% | [9]; at 100.0 µM 97% | [10]; [17] 99% | [10]; at 50.0 µM 98.8% | [11]; at 11.0 µM 100% | [11]; at 33.0 µM 99% | [11]; [17] 99% | [11]; at 50.0 µM 99.7% | [11]; at 100.0 µM 99% | [12]; at 33.0 µM 99% | [12]; at 100.0 µM 98% | [13]; [17] 99% | [13]; at 50.0 µM 99.2% | [14]; at 33.0 µM 99% | [14]; at 100.0 µM 98%
inactive: [1]; at 1.2 µM 14% | [1]; at 3.7 µM 20% | [1]; at 11.0 µM 45% | [2]; at 1.2 µM 2% | [2]; at 3.7 µM -4% | [2]; at 11.0 µM 8% | [4]; at 1.2 µM 5% | [4]; at 3.7 µM 13% | [4]; at 11.0 µM 22% | [5]; at 1.2 µM 17% | [5]; at 3.7 µM 23% | [5]; [16] 31% | [5]; at 11.0 µM 68% | [6]; at 1.2 µM 4% | [6]; at 3.7 µM 7% | [6]; [16] 67% | [6]; at 11.0 µM 17% | [7]; at 1.2 µM 16% | [7]; at 3.7 µM 18% | [7]; at 11.0 µM 30% | [8]; [16] 58% | [9]; at 1.2 µM 0% | [9]; at 3.7 µM 13% | [9]; at 11.0 µM 64% | [10]; [16] 12% | [11]; at 1.2 µM 49% | [11]; at 3.7 µM 65% | [11]; [16] 41% | [12]; at 1.2 µM 12% | [12]; at 3.7 µM 17% | [12]; at 11.0 µM 38% | [13]; [16] 34% | [14]; at 1.2 µM 15% | [14]; at 3.7 µM 17% | [14]; at 11.0 µM 37%

COc1ccc([N+](=O)[O-])c2c(NCCCN(C)C)c3ccccc3nc12
active: [1]; at 33.0 µM 72% | [1]; at 100.0 µM 89% | [5]; [17] 90% | [5]; at 100.0 µM 71% | [6]; [17] 99% | [6]; at 100.0 µM 85% | [7]; at 33.0 µM 80% | [7]; at 100.0 µM 94% | [8]; [17] 79% | [10]; [17] 98% | [11]; [16] 91% | [11]; [17] 100% | [15]; at 33.0 µM 83% | [15]; at 100.0 µM 90% | [13]; [17] 98% | [14]; at 3.7 µM 82% | [14]; at 11.0 µM 90% | [14]; at 33.0 µM 93% | [14]; at 100.0 µM 95%
inactive: [1]; at 1.2 µM 15% | [1]; at 3.7 µM 30% | [1]; at 11.0 µM 58% | [2]; at 1.2 µM 1% | [2]; at 3.7 µM 1% | [2]; at 11.0 µM 3% | [2]; at 33.0 µM 9% | [2]; at 100.0 µM 23% | [3]; at 1.2 µM -3% | [3]; at 3.7 µM 3% | [3]; at 11.0 µM 13% | [3]; at 33.0 µM 22% | [3]; at 100.0 µM 45% | [4]; at 1.2 µM 2% | [4]; at 3.7 µM 2% | [4]; at 11.0 µM 6% | [4]; at 33.0 µM 10% | [4]; at 100.0 µM 42% | [5]; at 1.2 µM 5% | [5]; at 3.7 µM -1% | [5]; [16] 16% | [5]; at 11.0 µM 11% | [5]; at 33.0 µM 50% | [5]; at 50.0 µM 49.1% | [6]; at 1.2 µM 4% | [6]; at 3.7 µM 4% | [6]; [16] -3% | [6]; at 11.0 µM 12% | [6]; at 33.0 µM 47% | [6]; at 50.0 µM 12.9% | [7]; at 1.2 µM 4% | [7]; at 3.7 µM 10% | [7]; at 11.0 µM 29% | [8]; [16] 5% | [8]; at 50.0 µM 46.8% | [9]; at 1.2 µM -3% | [9]; at 3.7 µM 3% | [9]; at 11.0 µM 2% | [9]; at 33.0 µM 8% | [9]; at 100.0 µM 25% | [10]; [16] 42% | [10]; at 50.0 µM 66.2% | [11]; at 1.2 µM -2% | [11]; at 3.7 µM -2% | [11]; at 11.0 µM -4% | [11]; at 33.0 µM 1% | [11]; at 50.0 µM -29% | [11]; at 100.0 µM 9% | [12]; at 1.2 µM 0% | [12]; at 3.7 µM 2% | [12]; at 11.0 µM 4% | [12]; at 33.0 µM 19% | [12]; at 100.0 µM 45% | [15]; at 1.2 µM 12% | [15]; at 3.7 µM 31% | [15]; at 11.0 µM 56% | [13]; [16] 7% | [13]; at 50.0 µM 68.5% | [14]; at 1.2 µM 62%
